Reference: the OligoGym collection

Target: ETFB
Assay: pooled miR-30 sensor sort-seq; sequence = guide strand
Conditions: shRNA

Sequence | sensor-assay potency score (higher = more potent)
TTCTTGGCTTTCATGATGTTGG | -0.962
TCTGGTTACAGTCATCATCGAT | -0.57
TTCTCCTTCTCTGCCAGCTTGG | -1.27
TCGATCTTCTTCTTCTTGGCTT | -0.249
AAGAAATCCAGCTGTCATCTGC | 0.386
TTCTTCTTGGCTTTCATGATGT | -0.521
ACACTGATCACAGAGAGCTTGG | -0.751
ATCACCTCGATCTTCTTCTTCT | -0.543
TCGTCTCCTGGCACTGTGCAGG | -1.37
TGGAGGTCAGGTCCACACCCAG | -1.98
TTTCAACTTGTCCCCCTCCAGC | -1.21
TCAGCTGTCACCACAGCTGGCA | -0.558
AAGCGTTCTGCTTCTGCTGGGG | -0.0454
TCCGTGACCACACCGGTCCTGT | -1.31
ACAGTCATCATCGATGGCCTGT | -0.63
TTGGCTTTCATGATGTTGGGCA | 0.503
TTCATGGAGTGCTTCACACCAT | 0.145
AATCCAGCTGTCATCTGCCCTG | -0.828
TCGGTCTGCACCCATGGCCAGG | -1.71
TTGATCACCTCGATCTTCTTCT | 0.521
TCCACTTTCAACTTGTCCCCCT | -0.169
TCTCCTTGAGCCGCACAGCCTC | -1.05

Target: ETS1
Assay: as above
Conditions: shRNA

Sequence | sensor-assay potency score (higher = more potent)
TTCTTGTTTGATAGCAAAGTAG | -1.22
TTTTTGTCGTAATAGTAGCGTA | -0.88
TTTTGTCGTAATAGTAGCGTAG | -0.397
TTGTTTGATAGCAAAGTAGTCA | -0.385
TGAGACATCATTTCTTTGCTGC | 0.679
TATCGTAGCTCTCTATGCTTTC | -0.783
TTCTTTAGTGAAACCACTGAAA | -0.218
TTTCTTTGCTGCTTGGAGTTAA | -0.637
TAGCTAATGAAGTAATCCGAGG | -1.48
ATAGCTAATGAAGTAATCCGAG | -0.147
TAACTTGATATGGTTTCACATC | -1.41
TTGATATGGTTTCACATCCTCT | -1.06
TAGCAAAGTAGTCATTCTGCAA | -0.233
TTCTGCAAGGTGTCTGTCTGGA | 0.532
TTTATCAGTGAGTAATTCCAGA | -0.449
TTTTCCGTCTTGATGATGGTGA | -0.268
TATGCTTTCAAAAGAGTCCTGG | 0.343
TGAAAGTAGCTTTTAATGCTTG | -0.0896
